Reference: the supplement of paper PMC6555819

The sequences below were run on PPARg DBDmut:RXRa IVT, anti-PPARg (DBD mutation: PPARg1 K132A/R137A, NR concentration 270 nM, RXRa partner concentration 90 nM) (assay: PBM binding z-score (relative to random genomic background probes); higher = stronger binding; sequences stand for … in GC…GCGATTGACAGCGTAGAATGAAGG).
Method in brief: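 For binding z-scores, the reference was random background probes on custom Agilent 4×180K protein-binding microarrays. These arrays were incubated 1 h with ligand-free nuclear receptor dimers in PBS pH 7.4, 2% milk, 0.02% Triton X-100, 1 mM DTT, 0.2 mg/mL BSA and 0.4 mg/ml salmon testes DNA. Fluorescence was scanned after antibody detection of each partner (one per run) and regression-normalized.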

Sequence | PBM binding z-score
TCATTTAGGTAAAAGGTGAAAGTCGGTGTGGTAA | 0.936
CCTAGTTAGTCAGGAGGTCACACACCGGATATGA | 1.22
TATACAGGGTCAAAGGCCAGAGGACGAATGTCGA | 2.24
GTACCAAGGTGAATAGGTGGTTGATGAGTAGGCG | 0.268
CGAACGAGGGCAGGAGTTGATAGCAAATGCCGAT | -0.723
CCTTACGGGTCACGAGGCTATAGCACGACGAGCG | 0.556
TCTATTAGTTGAAGGACAACCGACGAGTCCGTTT | 0.961
CGTCCAAGGCCATAGGAGGTCAGTGAAGACAGAT | -0.275
CCTACTGGGCCATTCAGAGGTCATTCATCATATG | -0.0468
AGAATGAGGTTATACGTGGATCAGGGAAGAAAGT | 1.26
TCATATATGTAATACAGGTGAAAGTCGGCATCTA | 1.39
ATCGAAAGGTCGGGGTGAGTATAGAGAAAGGGAA | 1.09
ATCTCTAGGTAAAGTTCAGGGAAAGATCGATAGA | 1.23
ATATGTAGGTTACATCCGGGTCACTCAGGCTATG | 3.76
GCTAGAAGGCCATTTGGGTCACTCAATGACGGGC | -0.158
GGAACGAGGGCTAGTTGATAGCAGAGTTTGATGG | -0.313
TGAACGAGGTTAAAGATCAGGGAACGTGGCGTCG | 0.475
TCATATAGGTAAAGATGAAAGTCGAACGATATGA | 1.28
AGAACGAGGGCAATGAGTTGATACCACGGGTGGC | 0.451
CAGCCTGGGTCAGGGCCAGTATAGGAGGAACGTT | -1.28
CCTTACGGGTCACGAGGTTATAACACGACGAGCG | 1.01
TCTGCGAGGTCAACGATGGTCAGCTAATCTGCTA | 0.567
